Reference: PubChem BioAssay

assay: growth of efflux-deficient E. coli DRC39 – strain DRC39, OD650, 48 h, E. coli filamentation inducers, primary screen (AID 1179);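 note: screen aims at cell division blockers that make cells filament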; settings: E. coli DRC39 delta-acrAB growth, higher = more signal, called active from +8 up or from −8 down

z-score, inactive:
COC(=O)CC=C[C@@H](C)[C@@H](C=NO[C@@H](C)c1cn([C@H](CO)Cc2ccccc2)nn1)OC -0.913
COC(=O)CC=C[C@@H](C)[C@@H](C=NOC[C@@H](O)[C@H]1O[C@@H]2OC(C)(C)O[C@@H]2[C@H]1O)NS(=O)(=O)c1ccc(C)cc1 0.447
COc1ccc(O[C@H]2C=C[C@@H](c3ccccc3)O[C@@H]2COC(=O)CCC(C)=NOC(C)CN2CCCc3nc(C)c(C)cc32)cc1 (some centres undefined) 0.129
CCOC(=O)NN=C1C[C@@H](O)[C@@H](O)[C@@H]2[C@@H]3C(=O)N(Cc4ccc5c(c4)OCO5)C(=O)[C@@H]3CC[C@H]12 0.19
CC(C)=NO[C@H](C)c1cn([C@H](CO)Cc2ccccc2)nn1 -1.91
CCOC(=O)[C@H](CC(C)C)NC(=O)CCC1CC(OC(=O)NCc2cccc3ccccc23)CC2(CCCC(COC(=O)NCCOc3ccccc3)O2)O1 (some centres undefined) 0.253
CC(C)[C@@H](OCc1ccccc1)[C@H](C)C=NOC[C@@H](O)COCc1ccco1 0.43
CCOC(=O)[C@H](CC(C)C)NC(=O)CCC1CC(OC(=O)NCc2cccc3ccccc23)CC2(CCCC(COC(=O)NCCOC)O2)O1 (some centres undefined) -0.0291
CON=C1[C@H]2CCn3c(=O)n(-c4ccccc4)c(=O)n3[C@H]2[C@H](O)[C@@H]2O[C@H]12 -1.03
CO[C@@H]1COC(=O)CC=C[C@@H](C)[C@@H]2C=C[C@H](O)[C@@H](COC(=O)CC=C[C@H]1C)O2 0.799
COC(=O)[C@@H]1CC[C@H](C)[C@@H](c2ccc(C)cc2)N1C(=O)c1ccc(C=NOCC[C@@H]2C=C[C@H](OC(C)=O)[C@@H](COC(C)=O)O2)cc1 -0.62
CCOC(=O)CCN1C(=O)[C@H]2[C@H]3[C@H](O)[C@H](O)CC(=NOCc4ccccc4)[C@H]3CC[C@H]2C1=O 1.08
CCOC(=O)NN=C1C[C@@H](O)[C@@H](O)[C@@H]2[C@@H]3C(=O)N(c4cccc(Oc5ccccc5)c4)C(=O)[C@@H]3CC[C@H]12 -0.642
COC(=O)CC=C[C@@H](C)[C@@H](C=NOC(C)CN1CCCc2nc(C)c(C)cc21)OC (some centres undefined) -0.0403
